Laboratory results: ChEMBL document CHEMBL3433997, “St. Jude Leishmania screening dataset” (2016)

The compounds below were run against Glucose transporter (Leishmania mexicana) (UniProt O61059) (assay: ST_JUDE_LEISH: Cytotoxicity at 2uM final concentration against transgenic Leishmania Mexicana promastigotes LmGT2 that are glucose transport deficient and complemented with the L. Mexicana glucose transporter 2. Activity is measured by DNA content using SYBR green in vitro).
Assay type: functional

Structure (SMILES) | inhibition
CC1(C)N=C(N)N=C(N)N1c1ccc(I)cc1 | 6.6%
N#Cc1ccc(-c2ccc(C(=O)NCCCCN3CCC(c4cn(CCCO)c5ccccc45)CC3)cc2)cc1 | 1.21%
C=CCn1c(SCC(=O)Nc2cc(Cl)ccc2Cl)nc2sc(C)cc2c1=O | 0.76%
Cc1nnc2c(NC(=O)NC3CCCC3)cc3cc(-c4ccc(CN5CCN(C)CC5)cc4)ccc3n12 | 4.79%
CC(=O)Nc1ccc(C(=O)Nc2ccc(-c3csc(-c4nc5ccccc5[nH]4)c3)cc2)cn1 | 0.75%
CN(C)[C@@H]1C(O)=C(C(N)=O)C(=O)[C@@]2(O)C(O)=C3C(=O)c4c(O)ccc(C#Cc5ccccn5)c4C[C@H]3C[C@@H]12 | 0.74%
Cc1ncc([N+](=O)[O-])n1CCOC(=O)NC(NCC1COc2ccccc2O1)C(Cl)(Cl)Cl (centres undefined) | 2.19%
CCN1CCN(c2cc(C)c3cc(NC(=O)c4ccc(N(CC)CC)cc4)ccc3n2)CC1 | -3.38%
Nc1ccc(-c2nc3cc(Oc4ccc5[nH]c(-c6ccc(N)cc6)nc5c4)ccc3[nH]2)cc1 | -0.55%
Cc1nc(C)c(-c2ccc(C(=O)c3ccccc3)cc2)c(O)c1Br | 5.35%
CC1CN(Cc2ccc(-c3ccc(-c4nc5ccccc5[nH]4)cc3)cc2)CC(C)O1 (centres undefined) | 4.66%
O=C(N[C@H]1CCN(Cc2ccc(OC3CCN(Cc4ccccc4)CC3)c(Br)c2)C1)c1ccc(Cl)c(Cl)c1 | 0.77%
COc1cccc(NC(=O)Nc2ccc(Nc3nc(C)cc(N4CCCC4)n3)cc2)c1 | 1.4%
CC(C)c1ccc(NC(=O)Nc2ccc(CCNCCCc3ccccc3)cc2)cc1 | 0.36%
